# Compound activity from PubChem BioAssay.
# This is a sample that favours compounds with a hit; in the whole collection about 3% have one here.
# PAFAH1B3 inh: inhibitors of human PAFAH1B3. hit rate 0.28% among 340,000. recombinant PAFAH1B3, FP-rhodamine probe, fluorescence polarization. inhibition, % at 3.39 µM. AID 492972;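 active = inhibition above the screen-wide average of all tested compounds plus 3 SD, cut at about 25% in these data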
# Target sequence (Q15102 whole entry, looked up): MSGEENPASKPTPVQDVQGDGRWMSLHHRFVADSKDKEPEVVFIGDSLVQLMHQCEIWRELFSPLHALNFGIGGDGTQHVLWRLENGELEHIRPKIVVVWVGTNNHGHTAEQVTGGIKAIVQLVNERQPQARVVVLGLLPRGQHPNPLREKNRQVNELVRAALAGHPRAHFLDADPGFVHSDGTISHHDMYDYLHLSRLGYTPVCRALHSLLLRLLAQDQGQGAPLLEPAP
# PAFAH2 inh: inhibitors of human PAFAH2; Q99487; recombinant PAFAH2, FP-rhodamine activity probe, fluorescence polarization; inhibition, % at 3.39 µM; hit rate 0.99% among 340,000; AID 492956;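 active = inhibition above the mean over all tested compounds plus 3 SD, cut at about 30% in these data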;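 also: inhibitors block probe labeling of enzyme so polarization drops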
# PAFAH1B2 FP inh: inhibitors of human PAFAH1B2; P68402; recombinant PAFAH1B2, FP-rhodamine activity probe, fluorescence polarization; inhibition, % at 3.39 µM; hit rate 1.2% among 340,000;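 active = inhibition above the mean of all tested compounds plus 3 SD, cut at about 24% in these data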
# PP5 primary: PP5 (human) phosphatase inhibition. P53041. purified PP5c, OMFP substrate fluorescence. inhibition, % at 6.7 µM. hit rate 0.18% among 320,000;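 active = inhibition above the campaign's mean inhibition across all tested compounds plus 3 SD, cut at about 9.5% in these data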
# pPAFAH inh: pPAFAH (human) enzyme inhibition | Q13093 | recombinant pPAFAH, FP-rhodamine probe fluorescence polarization | inhibition, % at 3.39 µM | hit rate 1.5% among 330,000 | AID 463082;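 active = inhibition above the mean inhibition across the screen plus 3 SD, cut at about 25% in these data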;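 also: inhibitors block binding of the rhodamine activity-based probe so polarization drops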
# Fh CTSL1 inh: blocks F. hepatica cathepsin L1 in PFM18AAP counter-screen | recombinant F. hepatica cathepsin L1, Z-Leu-Arg-MCA fluorescence | inhibition, % at 5.96 µM | hit rate 0.49% among 300,000 | AID 1906;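 active = inhibition above the mean of all tested compounds plus 3 SD, set per screening campaign, cut at about 17% in these data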
# A number is an active result; 0 = inactive; - = no result given.
SMILES,PAFAH1B3 inh,PAFAH2 inh,PAFAH1B2 FP inh,PP5 primary,pPAFAH inh,Fh CTSL1 inh
CC(=O)Nc1ccc2nc(NS(=O)(=O)c3ccc(C)cc3)sc2c1,0,0,0,0,26,0
CCNc1nc(NC(C)(C)C)nc(SC(C(C)=O)C(C)=O)n1,0,0,25,0,0,0
N#C/C(=C\c1ccc(-c2ccc([N+](=O)[O-])cc2)o1)C(=O)Nc1nc(-c2cccs2)cs1,0,0,0,0,0,0
O=C(CNS(=O)(=O)c1ccccc1)NCC(=O)OCc1ccc(Cl)cc1,0,0,27.3,0,0,0
COc1cccc(CN(C)C(=O)c2cc(S(=O)(=O)NC3CCCCC3)ccc2C)c1,0,0,0,-,34,-
CCNC(=S)NNC(=O)c1cc(-c2ccc(OCC)cc2)nc2ccccc12,0,0,0,0,27,0
COc1ccc(-c2csc(NC(=O)c3nc(-c4ccccc4)oc3C)n2)cc1,0,0,0,0,0,0
Cc1cccc(CS(=O)(=O)c2nnc([C@H](Cc3ccccc3)NC(=O)OC(C)(C)C)o2)c1,0,0,0,0,0,31.1
N/C(=N\OC(=O)CCC1CCCC1)c1ccccc1,0,0,0,0,0,0
CCc1ccc(S(=O)(=O)Nc2cc3c(cc2N2CCOCC2)n(C)c(=O)c(=O)n3C)cc1,0,0,26,0,0,0
OC1(C#CCN2CCCC2)CCCCC1,0,0,0,0,0,0
CN(C)C(CNC(=O)c1ccc(S(=O)(=O)Nc2ccccc2)cc1)c1ccco1 (configuration not stated),0,0,0,0,29.3,0
Cc1cc(OC(C)C(=O)NCCc2c[nH]c3ccccc23)c2c(C)cc(=O)oc2c1 (configuration not stated),0,0,0,0,0,0
O=C(Cc1ccc2c(c1)OCCO2)Nc1cc(C(F)(F)F)ccc1N1CCOCC1,0,0,0,-,-,-
N#Cc1ccccc1COC(=O)c1ccc2c(c1)OCO2,0,0,0,0,0,-
COC(=O)Cc1ccc(NC(=S)NCc2ccccc2Cl)cc1,0,0,0,0,27.7,0
Cc1ccc(S(=O)(=O)Nc2ccc(Cl)cc2C(=O)c2ccc(F)cc2)cc1,0,0,43,0,0,0
COc1cccc(CNS(=O)(=O)c2ccccc2Br)c1OC,0,0,0,-,-,-
Cc1ccc(NC(=O)CN(C)C(=O)Cc2c[nH]c3ccccc23)cc1,0,0,0,-,0,-
O=C(N/N=C/c1ccc[nH]1)c1cc2ccccc2cc1O,0,0,0,0,25,0
O=C(CN1C(=O)NC2(CCCC2)C1=O)NCCc1ccccc1,0,0,0,-,0,-
O=C(O)c1ccc(Cl)c2c1C1C=CCC1C(c1ccccn1)N2 (configuration not stated),-,-,-,0,58,0
COc1cc(NC(=O)CSCc2ccc(Cl)cc2Cl)c(C(=O)O)cc1OC,0,0,0,0,0,0
O=C(COC(=O)CCS(=O)(=O)c1ccccc1)Nc1ccc(N2CCCCC2)cc1,0,0,0,0,0,-
COc1ccc2[nH]c3c(c2c1)CCN1C(=O)C(CC(=O)NC/C=C(\C)CCC=C(C)C)C[C@H](C(=O)N(C(C)C)C(C)C)[C@@]31C (some centres not stated),0,0,0,-,26,-
SMILES,PAFAH1B3 inh,PAFAH2 inh,PAFAH1B2 FP inh,PP5 primary,pPAFAH inh,Fh CTSL1 inh
Fc1ccc(COc2cccc3cccnc23)cc1,-,-,-,0,0,0
C[C@H](CO)N1C[C@H](C)[C@@H](CN(C)C(=O)Nc2ccc3c(c2)OCO3)Oc2c(NC(=O)Nc3ccc(C(F)(F)F)cc3)cccc2C1=O,0,0,28,-,0,-
COc1cccc(NC(=O)CN(C)C(=O)CC2CC3CCC2C3)c1 (configuration not stated),0,0,0,0,0,0
Cn1cccc1CC(=O)N/N=C/C=C/c1ccco1,0,0,0,0,26.8,0
O=C(Nc1ccc(F)c(Cl)c1)c1ccccc1,0,0,0,0,0,0
O=C(CCC1CCCN(C(=O)CCCc2ccccc2)C1)N1CCN(c2ccccn2)CC1 (configuration not stated),0,0,0,0,25,0
O=C(N/C=C/c1ccco1)Nc1cccc(Cl)c1,-,-,-,0,27,0
O=C(COC(=O)c1cccs1)NC12CC3CC(CC(C3)C1)C2,0,0,0,0,0,0
CSc1cccc(NC(=O)/C=C/c2ccco2)c1,0,0,0,0,25,0
